# Hit rate of the full screen: of about 48,000 compounds, about 13,000 (27%) showed an effect of 50% or more. The list shows a part of the results.
# Test system: Wolbachia pipientis
# Experiment: Anti-Wolbachia Cell-Based Screen
# Assay type: functional
# Design: scale not given: in the data most compounds retested in dose-response had high values
# Conditions: 5 µM
row,Compound,Percent Effect
1,CSCC(C)(O)CNC(=O)Nc1cc(C)cc(C)c1 (stereo not given),-12.06%
2,CN(C)C(=O)CCCn1ccc(NCc2ccc(C#N)cc2)n1,-12.19%
3,O=C(Nc1nc(-c2ccccc2)ns1)N1CCC(F)CC1,-10.12%
4,O=C(CN1CCOC1=O)N1CCC2(CCc3ccccc32)CC1,-4.229%
5,Cn1cc(C2CC(=O)NC23CCN(CC2CC2)CC3)cn1.O=C(O)C(F)(F)F (stereo not given),-10.6%
6,CN1CCC(c2cccc(-c3ccc(C(=O)O)cc3)n2)CC1,143.4%
7,Cc1cccc(C(=O)N2CCc3ncnc(C4CCOC4)c3CC2)n1.O=C(O)C(F)(F)F (stereo not given),-11.48%
8,CC(C)C(C)(C#N)NC(=O)Cn1cc(I)cn1 (stereo not given),3.38%
9,CCSc1ncc(-c2nccn2CCN(C)C)cn1,-18.01%
10,Cc1noc(C(C)C)c1C(=O)NCC(c1cccs1)N(C)C (stereo not given),102.8%
11,CC(C)CCN1CCCC12Cc1ccccc1CNC2=O (stereo not given),106.1%
12,CC(C)[C@H](NS(C)(=O)=O)C(=O)NCc1cc(-c2cccc(Cl)c2)nn1C,123.3%
13,CC(C)CS(=O)(=O)CC(=O)NC(C)(C)c1cccc(F)c1,8.066%
14,CN(Cc1csc(-c2ccccc2)n1)C(=O)CCNS(C)(=O)=O,-10.81%
15,Cc1c[nH]cc1C(=O)N1CCN(Cc2nc(C(C)C)no2)CC1,-4.204%
16,NCCCC(=O)N1CCC2(CC1)CN(C(=O)c1ccc(Cl)cc1)CCO2,114.9%
17,Cc1ccc(-c2noc(CN3CCOC(CN(C)C)C3)n2)cc1F (stereo not given),-11.04%
18,CC(C)c1nnc2n1CCN(c1nc3ccccc3o1)C2,11.04%
19,CC(C)(C)c1cc(NC(=O)C2COCCO2)n(-c2ccccn2)n1 (stereo not given),-13.16%
20,COCC1CC2(CCN(C(=O)c3cccc(C)c3)CC2)CO1 (stereo not given),-11.23%
21,Cc1nc(Oc2ccccc2Cl)sc1C(=O)O,98.65%
22,Cc1cccc(Cl)c1NC(=O)Cn1cc(C(=O)O)ccc1=O,9.076%

row,Compound,Percent Effect
1,O=S(=O)(c1cccs1)N1Cc2nc(COCC3CC3)oc2C1,96.89%
2,CC(C)Cc1noc(CN2CCCC(CNS(N)(=O)=O)C2)n1 (stereo not given),6.336%
3,Cc1cc(C)c2c(N(C)CC3COCCO3)ncnc2n1 (stereo not given),-3.038%
4,CS(=O)(=O)N[C@H]1COC[C@@H]2CN(Cc3ccco3)C[C@@H]21,102.8%
5,Cc1c[nH]nc1C1CCCCN1C(=O)CCn1nccc1C (stereo not given),91.05%
6,CCc1nc2n(n1)CC(NCc1nc(Cc3ccccc3)no1)CC2 (stereo not given),105.9%
7,CCc1nc(C)c(C(=O)N(C)Cc2cnn(-c3cccc(OC)c3)c2)s1,-4.854%
8,CSc1cc2c(cc1NC(=O)NCCn1ccnc1)OCCO2,8.638%
9,COc1cc(C(=O)N2CCO[C@H]3[C@H](OCC4CC4)CC[C@@H]32)ccc1F,35.93%
10,CC(C)c1noc(CN(C)C(c2ccc(F)cc2)c2cccnc2)n1 (stereo not given),7.35%
11,Cc1cc(CNC2(CO)CCOCC2)ccc1Br,-0.9175%
12,CCOC(=O)c1coc(N2CCN(C(=O)c3cccc(OC)c3)CC2)n1,-22.87%
13,Cc1ccc(CN2CCC(n3cc(CN4CCC(O)CC4)nn3)CC2)s1,-6.735%
14,COCc1nc(C(=O)N2CCCC2c2ccccc2C)cs1 (stereo not given),8.95%
15,CCOc1ccc(N(CCC#N)C(=O)c2ccnc(SC)c2)cc1,9.969%
16,O=C(CN1CC(c2nc(-c3cccs3)no2)C1)NCC1CCCO1.O=C(O)C(=O)O (stereo not given),11.99%
17,COc1cc(C(=O)N(C2CC2)C2CC(=O)NC2=O)ccc1C (stereo not given),-10.25%
18,CN(Cc1ccco1)C(=O)CN1C(=O)c2ccccc2C1=O,72.08%
19,CC(C)NC(=O)N1CCn2c(nnc2C2CCCN2)C1 (stereo not given),102.1%
20,COc1ccc(S(=O)(=O)C(F)(F)F)cc1NC(=O)CSCC#N,5.684%
21,Cn1cc(Br)cc1C(=O)NCC(C)(O)c1ccsc1 (stereo not given),-10.72%
22,Cc1ccc(C)c(-n2ncc(C(=O)N(C)CCc3ccccn3)c2N)c1,159.7%

row,Compound,Percent Effect
1,Cn1ncnc1-c1ccnc(NCc2ccncc2)n1,2.269%
2,COC(=O)CCC(=O)NC1CCCc2cc(OC(F)F)ccc21 (stereo not given),7.111%
3,CCC1CCC(NCCN2CCOCC2)CC1 (stereo not given),-1.764%
4,COc1ncc(C(=O)NCc2ccccc2)cn1,-10.01%
5,Cc1ccc([C@@H]2CN(C(=O)c3ccon3)C[C@H]2NC(=O)C2CC2)cc1,-0.9032%
6,Cc1ccc(N2CCCC(N3CCC4(CC3)OCCO4)C2=O)cc1 (stereo not given),-7.017%
7,Cc1csc(C(Cc2ccsc2)NC(=O)Cn2cccnc2=O)n1 (stereo not given),109.1%
8,Cc1ccc(-c2nnc(C3CCCN3S(=O)(=O)c3cnn(C)c3C)o2)s1 (stereo not given),112%
9,CSCCC(CO)NC(=O)c1ccc2[nH]/c(=N\S(C)(=O)=O)sc2c1 (stereo not given),102%
10,Cc1ncsc1CN1CC[C@H]2OCC[C@@]2(C(=O)NC(C)C)C1.O=C(O)C(F)(F)F,3.331%
11,Cc1cc(C)n(C2CCCN(C(=O)CCNc3ncccn3)C2)n1 (stereo not given),114.6%
12,CC(=O)NCc1nnc2n1CCN(c1nc(C)nc3sccc13)CC2,-5.354%
13,CNS(=O)(=O)c1cccc(CNc2cc(C(F)(F)F)ccn2)c1,-5.444%
14,O=C(NC1CCN(c2ccc(-c3ccccc3F)nn2)C1)c1ccc[nH]1 (stereo not given),5.245%
15,CC(=O)Nc1nc(C(=O)N2CCCC2Cn2cc(C)cn2)cs1 (stereo not given),-2.697%
16,Cc1nc(N(C)C)ncc1C(=O)N(Cc1ccncc1)CC1CCCO1 (stereo not given),-9.755%
17,CCNC(c1ccc(CC)cc1)c1cccnc1 (stereo not given),93.88%
18,Cc1cccc2c1nc1n2[C@@H](CNC(=O)Cc2ccccc2)COC1,-6.284%
19,O=C(O)C(F)(F)F.O=C(c1cnccn1)N1CCOCC2(CCN(C3CCOCC3)C2)C1 (stereo not given),8.846%
20,CC(C)N1CCc2ncn(C)c2C1C(=O)NCCN1CCCC1 (stereo not given),-5.495%
21,CCc1cnc(CN(C)C(=O)NC2CCN(C)C2=O)s1 (stereo not given),1.007%
22,COc1ccc(-c2nc(CC(=O)N(C)CCC#N)cs2)cc1OC,-11.11%

row,Compound,Percent Effect
1,Cc1cc(CN(C)C(=O)NC2CCN(S(C)(=O)=O)CC2)no1,-12.59%
2,C[C@@H]1C(=O)NC[C@H]2CN(Cc3ccc4c(c3)OCO4)C[C@H]21.O=C(O)C(F)(F)F,109.9%
3,CC(C)COc1cncc(NC(CO)c2ccco2)n1 (stereo not given),-5.064%
4,CN(Cc1cc(Br)c2c(c1)OCO2)Cc1cscn1,2.814%
5,CN(Cc1ccc(-n2cccn2)cc1)CC1CCCN1c1cccnn1 (stereo not given),115.9%
6,O=C(O)C(F)(F)F.O=C(O)C(F)(F)F.c1cncc(N2CCCC3(CCN(CCN4CCCC4)CC3)C2)c1,112%
7,CCC(C)c1ccc(NC(=O)C2CCN(C(=O)COC)CC2)cc1 (stereo not given),-13.47%
8,CCOCc1ccccc1NC(=O)NCC(C)(O)c1cccs1 (stereo not given),-8.36%
9,CCOc1ncccc1CNC(=O)c1csc(Br)c1,-22.46%
10,COc1ccc(C(O)CN2CC(n3cc(C)cn3)C2)cc1 (stereo not given),-26.31%
11,Cc1ccc([C@@H]2CN(C(=O)CCc3ccco3)C[C@H]2N(C)C)cc1,-4.926%
12,Fc1cnc(N2CC[C@@H]3O[C@@H](COCc4cccnc4)CC[C@@H]32)nc1.O=C(O)C(F)(F)F,-5.936%
13,CN1CCCC1c1nnc2n1CCN(S(=O)(=O)c1ccccc1Cl)CC2 (stereo not given),104.7%
14,CC(=O)Nc1ccc(CNC(=O)CNCc2nnc(C)o2)cc1,-22.07%
15,CCc1noc(CN(C)Cc2ccc(N3CCCCC3)cc2)n1,6.491%
16,O=C(c1csc(-c2nnc[nH]2)n1)N1CCCCC1Cn1cccn1 (stereo not given),114.8%
17,CCc1nsc(NC2CCCn3nc(COC)nc32)n1 (stereo not given),-2.766%
18,C[C@@H]1CN(Cc2ccncc2)C[C@]1(C)O,97.25%
19,CC(=O)N1[C@H](Cn2cncn2)C[C@@H]2CN(c3ncc(F)cn3)CC[C@@H]21.O=C(O)C(F)(F)F,-4.782%
20,O=C(Nc1cnccn1)[C@H]1CO[C@H]2CCN(c3ncc(F)cn3)C[C@H]2C1.O=C(O)C(F)(F)F,104.1%
21,Cc1cccc2cc(CNCCCN3CCOCC3)c(=O)[nH]c12,-14.11%
22,O=C1N(CCCc2ccccc2)CCCC12CCN(C(CO)CO)C2 (stereo not given),4.777%

row,Compound,Percent Effect
1,CC(C)=Cc1c(-c2ccccc2)ncn1CCN(C)S(C)(=O)=O,-6.043%
2,OCc1cc2ccccc2nc1NCC1CC1,2.516%
3,Cc1nc(C)n(C2CCCN(C(=O)c3cc4ccccc4n3C)C2)n1 (stereo not given),8.769%
4,CCOC(=O)C1CCCCN1Cc1c[nH]nc1-c1cc2ccccc2o1 (stereo not given),10.01%
5,NCCc1nc(N(Cc2nccs2)C2CC2)c2ccccc2n1,3.563%
6,O=C(CCn1cccn1)N1CCC(C2CCN(c3ncccn3)CC2)C1 (stereo not given),0.2616%
7,Cc1cc(CC(C)NC(=O)COc2ccc(F)cc2F)[nH]n1 (stereo not given),17.04%
8,CN(C)C(=O)CCCNC(=O)C(c1cccc(F)c1)N(C)C (stereo not given),-9.864%
9,CCC(NC(=O)c1nn(C)cc1C(=O)O)c1ccccc1 (stereo not given),82.78%
10,CC(C)N(C)Cc1nnc2n1CCCN(C(=O)c1ccco1)C2,10.89%
11,O=C(NC1CC1)C1CCCN(c2cccc(C(F)(F)F)n2)C1 (stereo not given),-13%
12,N#Cc1ccc(SCCOCCO)c(Cl)c1,-25.21%
13,CCCc1noc(C(C)N2CCN(c3ccc(C#N)cn3)CC2)n1 (stereo not given),130.1%
14,CN1C(=O)[C@H]2CC[C@@H]1CN(C(=O)Nc1cccc3ccccc13)C2,3.863%
15,CN(Cc1ccccn1)C(=O)[C@H]1CO[C@H]2CCN(CC3CC3)C[C@H]2C1.O=C(O)C(F)(F)F.O=C(O)C(F)(F)F,99.36%
16,Cc1csc(CNC(=O)NCCc2ccc3c(c2)OCCO3)n1,-0.3298%
17,CCc1cc(CNC(=O)N2Cc3ccccc3N(C)CC2C)[nH]n1 (stereo not given),5.505%
18,CCOCc1cncc2c1CCN(C(=O)c1cccc(C#N)c1)C2,8.725%
19,Cc1cccc(N(CCC(N)=O)C(=O)c2cc(-n3cccn3)ccn2)c1,-21.32%
20,Cc1ccc(S(=O)(=O)Nc2cnn(C3CCOCC3)c2)cc1C,113.9%
21,Cc1nc(C)n(CC2CN(Cc3cccs3)Cc3nccn3C2)n1.O=C(O)C(F)(F)F (stereo not given),12.7%
22,COc1ccc(-n2ccc(CNCc3ccc(OC)c(O)c3)n2)cc1,-11.8%

# — ChEMBL document CHEMBL3988442, “University of Dundee, Small-Polar-MMV Screening Library” (2021)
